Results on 38 compounds are retold here after PubChem BioAssay (NCI).

“And” between values parts separate entries of the source, which are not always exact repeats. Identical values can stand only once. Compounds without any hit were thinned out: in the full panel of roughly 83,000, 20% have a hit.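 How to read the values: 0–100, growth inhibition (40 = 60% inhibited); 0, no net growth; -100 to 0, cell death (-40 = 40% of starting cells died; -100 = all dead).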 Values without a mark were called inactive. The source made the active and inactive calls. How the source made its calls: active means growth percent below 10; inactive means the rest.

This assay concerns HCT-116 colon. Description: NCI-60 one-dose screen, 48 h (100 = growth as untreated, 0 = no growth, -100 = all killed). Conditions: 10 µM unless noted.
Consider `COc1ccc(N=Nc2c(N)nn3c(-c4ccc(OC)c(OC)c4)ccnc23)cc1`, for which the growth was 72.5%. Under `CC1=C(C)C(=O)C(NCCN2CCOCC2)=C(Br)C1=O` stands -75.5% (active); under `COc1ccc(Nc2ncnc3sc4c(c23)CCN(Cc2ccccc2)C4)cc1`, 86.4%; under `CCCCCCCCCc1ccc(C(=O)Nc2cc(C)ccc2C(=O)OC)cc1`, 96.7%. With `O=C(N/N=C/c1ccc(Cl)o1)c1[nH]c2ccc(Br)cc2c1-c1ccccc1`, the growth is -56.1% (active). On to `O=C(N/N=C/c1occc1Br)c1[nH]c2ccc(Br)cc2c1-c1ccccc1`, for which the growth was -74.5% (active). Under `c1n[nH]cc1-c1nc2ccc3cn[nH]c3c2c2c1CCCC2` stands 89.5%.

For the compound `Cc1ccc(C(=O)Nc2cc(-n3ccnc3)cc(C(F)(F)F)c2)cc1-n1cc(-c2cnc3cccnn23)nn1`, the growth was 55.1%.

Turning to `COc1ccc(-c2nc3ccc(-c4nnc(SCc5ccccc5)o4)cc3[nH]2)cc1`, the growth is -60.5% (active).

`Cc1ccc(C2CC(c3ccc(NC(=S)Nc4ccccc4)cc3)=NN2c2ccc(S(N)(=O)=O)cc2)cc1` (stereo not drawn): the growth is 10.1%.

With `COc1ccc(C(=O)NNC(=O)CSc2nc3sc4c(c3c(=O)n2-c2ccc(Cl)cc2)CCCC4)cc1`, the growth is 72.7%. Turning to `Cc1[nH]nc2ccc3nc(-c4cn[nH]c4C(F)(F)F)c4c(c3c12)CCCC4`, the growth was -49% (active). In the case of `CCC(=O)c1c2c(c3ccc4c5ccccc5ccc4n13)C(=O)c1ccccc1C2=O`, the growth is 92.6%.

Turning to `Cn1cc(-c2cc3nc(-c4cn(C)c5ncc(Br)cc45)cc(N)n3n2)c2cc(F)ccc21`, the growth is -44.1% (active). Under `COc1ccc(-c2cc(C(=O)OCc3ccc(Br)cc3)nn2-c2ccc(S(C)(=O)=O)cc2)cc1OC` stands 83.4%. As to `CCc1ccccc1-c1nc(CN[C@@H]2C[C@@H]3C[C@H]([C@H]2C)C3(C)C)c(C)o1`, the growth was -82.4% (active).

In the case of `O=C(CSc1nnc(-c2ccc(-c3nc4ccc(Cl)cc4[nH]3)cc2)o1)Nc1ccccc1`, the growth was 5.65% (active). Under `CCCCCCCOc1ccc(S(=O)(=O)Nc2ccc(C)c(F)c2C(=O)O)cc1` stands 95.5%; under `CCc1ccccc1NC(=O)N/C(N)=N/c1nc2ccccc2s1`, -26.2% (active); under `OC(c1ccccc1)(c1ccccc1)C1CCN(c2ccc3nnc(Cl)n3n2)CC1`, 22.6%. To `Cc1ccc(S(=O)(=O)N(CCn2ccnc2[N+](=O)[O-])CCn2ccnc2[N+](=O)[O-])cc1` belongs 102%. To `O=C(c1ccc(Cl)cc1)C1[C@H](c2ccccc2Cl)[C@@H](c2ccccc2)NC12C(=O)Nc1ccccc12` (stereo partly drawn) belongs -91.3% (active); to `CS(=O)(=O)Nc1cccc(-n2cnc3cc(-c4ccc(O)cc4)ccc32)c1`, 33.5%; to `CC(C)(C)C(=O)c1c2c(c3ccc4c5ccccc5ccc4n13)C(=O)c1ccccc1C2=O`, 90.7%. Regarding `COc1ccc(CCC2NCCc3c(Br)c4c(c(OC)c32)OCO4)cc1` (stereo not drawn), the growth was 4.11% (active).

`O=C(Nc1ccc(Br)cc1)Nc1ccc(-c2ccc3c(c2)NC(=O)/C3=C\c2ccc[nH]2)cc1`: the growth is 35%. Under `O=C(Nc1nc2ccccc2s1)Nc1ccccc1Cl` stands 79.7%.

As for `CN(C)c1nc(NCCNS(=O)(=O)c2ccc(C(=O)/C=C/c3ccc(Cl)cc3)cc2)nc(N2CCOCC2)n1`, the growth is -95.5% (active). Turning to `COc1cncc(-c2ccc3ncnc(N4CCc5ccc(Cl)cc54)c3c2)c1`, the growth was -58% (active). To `CC(C)(C)c1ccc(OCc2nc3ccccc3n2-c2cccc(N)c2)cc1` belongs 56.8% and 104%; to `Cc1ccc(S(=O)(=O)Nc2ccc(-c3ccc4c(c3)NC(=O)/C4=C\c3ccc[nH]3)cc2)cc1`, 60.6%.

With `N#CC1=C(c2ccco2)Nc2c(c(-c3ccccc3)nn2-c2ccccc2)C12C(=O)Nc1ccc(Cl)cc12` (stereo not drawn), the growth is -73.1% (active). In the case of `CCOc1ccccc1NC(=O)N/C(N)=N/c1nc2ccccc2s1`, the growth is -5.6% (active). Under `OC1CCC(Cn2c(C(F)(F)F)cc3c(Cl)ncnc32)CC1` (stereo not drawn) stands 1.57% (active); under `CC[C@]12C=CCN3CC[C@@]4(c5ccc(OC)cc5N(C)[C@H]4[C@@](O)(C(=O)OC)[C@@H]1OC(=O)CCC[P+](c1ccc(OC)cc1)(c1ccc(OC)cc1)c1ccc(OC)cc1)[C@@H]32`, -68.8% (active); under `COc1cc(C2CC(c3ccc(F)cc3)=Nc3c(N)nc(N)nc3N2)ccc1Oc1nc(Nc2ccc(F)cc2)nc(N(C)C)n1` (stereo not drawn), 6.9% (active). Under `COC(=O)c1c(C(=O)OC)c2ccc3c4ccccc4ccc3n2c1C(=O)OC` stands 97.7%; under `C[C@@H]1CN(c2ccc3ncc(C#Cc4cncc(C(=O)Nc5ccc(CN6CCN(C)CC6)c(C(F)(F)F)c5)c4)n3n2)C[C@@H](C)O1`, -23.5% (active).
